# From PubChem
# HepG2 tox = HepG2 cytotoxicity, counter-screen for TGF-b inhibitors; Potency, µM (top dose mostly 46.1 µM), for inactives: top-dose activity change, negative = cytotoxicity, hits mostly cytotoxic; 0.76% of 410,000 active; HepG2 CAGA-GFP viability, ATP luminescence, 18 h; AID 588856
#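 HepG2 CAGA-GFP cells (1000/well, DMEM with 1% FBS) received compound, then TGF-beta at 500 pg/mL final, and were incubated 18 hours at 37 degrees C. Viability was read by CellTiter-Glo luminescence. Media-only wells were set as complete cell-killing and DMSO as no toxicity.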
# TGFb SMAD3 inh = inhibitors of TGF-b signaling | HepG2 CAGA-GFP TGF-b/SMAD3 reporter, GFP fluorescence, 18 h; TGF-beta stimulated, 500 pg/mL final | Potency, µM (doses to about 46.1 µM), for inactives: at the top dose activity, negative = inhibition, usual class: inhibitors | 1.2% of 410,000 active | AID 588855; further: on the % scale 0 is the no-effect control and ±100 the full control effect; nearly all actives have a fitted effect of over 65% in size
#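 Inhibition of TGF-beta-driven CAGA-GFP reporter expression in HEPG2 cells is measured by cellular GFP fluorescence after 18 h stimulation with 500 pg/mL recombinant TGF-beta in 1% FBS medium at 37 degrees C.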
# ATXN viability = viability counter-screen for ATXN expression inhibitors; S2 cells (HEK-293 line with an ATXN2-luciferase reporter) viability, CellTiter-Fluor protease fluorescence, 24 h; Potency, µM (series often up to 56.7 µM), usual class: cytotoxic; 0.49% of 400,000 active; AID 651635; further: nearly all actives have a fitted effect of over 40% in size
# ATXN2 expr inh = reduces ATXN2 reporter expression in HEK-293 cells; HEK-293 ATXN2-luciferase reporter, luminescence, 24 h; 0.72% of 360,000 active; Potency, µM (series often up to 57 µM), inactives show at the highest dose activity change, negative = inhibition, hits mostly inhibitors; further: on the % scale 0 is the no-effect control and ±100 the full control effect; nearly all actives have a fitted effect of over 55% in size
#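 qHTS (up to 57 uM final) was run with 24 h compound exposure of reporter cells at 37 °C. Each well was multiplexed: SteadyGlo luminescence measured ATXN2-luciferase expression after a fluorogenic Gly-Phe-AFC viability readout (25 uM final).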
# An asterisk follows results filed as active; i = inactive; ? = inconclusive; · = not tested or not shown; ! = not confirmed by another sample; [ ] = another dose, or the depositor's remark. Only some compounds are listed: those with a hit (about 2.3% of all), similar ones and a draw of the others. The call rests on the fitted dose curve; in most records, active means well fitted curve in the direction sought with a large enough effect; inconclusive means small, poorly fitted or top-dose-only effect, or another doubt; inactive means no such curve, though single readings can be large; an effect the other way counts as inactive or inconclusive. Potency means the concentration at half of the fitted maximal effect.
SMILES,HepG2 tox,TGFb SMAD3 inh,ATXN viability,ATXN2 expr inh
Cc1cc(-c2cc(F)cc3c2OC(CNC(=O)[C@@H]2CCC(=O)N2)C3)ccc1F (stereo partly drawn),·,·,i,·
O=C1NC[C@H](Cc2ccccc2)N(C[C@H]2CCCN2C[C@H](Cc2ccccc2)N2C[C@H](Cc3ccccc3)N(CC3CCCCC3)C(=O)C2=O)C1=O,7.1µM*,?,18µM*,?
COc1ccc(Br)cc1CN(C)CC(O)COc1ccc(Br)cc1 (stereo not drawn),18µM*,?,i,?
Cc1cn2cc(C(=O)N(C)CCO)cc(N[C@@H]3CCOc4cccc(C)c43)c2n1,·,·,·,3%
CCn1nc(C)cc1C(=O)NCC1Cc2cccc(-c3cccnc3)c2O1 (stereo not drawn),·,·,i,·
N#Cc1c(Nc2ccccc2C(F)(F)F)s[nH]c1=O,-53%,20µM*,i,-9%
N/C(=N\OC(=O)c1ccccc1)c1ccccn1,-49%,3%,i,?
COc1ccc(C[C@H]2CN3C(=NC[C@@H]3Cc3ccc(O)cc3)N2CCNC(=O)c2ccc(C)c(Br)c2)cc1,16µM*,?,·,25µM*
C=C1C(=O)[C@]23C[C@H]1CC[C@H]2[C@]1(C)[C@@H](OC(C)=O)CC[C@@](C)(C(=O)OC)[C@H]1C[C@@H]3OC(C)=O,5.6µM*,?,32µM*,?
O=C(COC(=O)c1cccc2c1C(=O)c1ccccc1C2=O)NC1CCCCC1,-8%,?,i,-27%
CSc1ccccc1C(=O)NCC1Cc2cccc(-c3ncccc3C)c2O1 (stereo not drawn),·,·,i,·
O=C(CSc1ccccn1)Nc1nonc1[N+](=O)[O-],13µM*,11µM*,13µM*,·
CN(C)CCNC(=O)c1cccc(-c2cnc3c(NC=O)cc(-c4cccc(F)c4)cn23)c1,13µM*,20µM*,·,?
C=CCn1c(COc2ccc(Cl)cc2)nnc1SCC(=O)N/N=C/c1cccc(O)c1,-1%,?,?,-14%
Cn1cnc(=N)c2[nH]cnc21,·,·,·,292%
CC1C(=O)CC(c2ccccc2)N(C)C1c1ccccc1 (stereo not drawn),-2%,2%,i,-21%
Cn1ccnc1C(=O)c1cc(SCC(=O)NC2CC2)nc2ccccc12,-9%,-2%,i,12%
OCCNCc1ccc(OCc2ccc(Cl)cc2Cl)cc1,22µM*,?,?,?
C[n+]1c(/C=C/c2ccnc3ccccc23)cc(/C=C/c2ccnc3ccccc23)c2ccccc21,-47%,?,·,·
Cc1ccc(-c2nnc(Nc3ccccc3)o2)cc1,-46%,3%,i,22µM*
CCCCC[n+]1ccn(C2=C([O-])c3ccccc3C(=O)/C2=N\S(=O)(=O)c2ccccc2)c1,6.3µM*,?,i,?
COC(=O)c1ccc2c(=O)n(CCCCCC(=O)N3CCN(c4ccc(OC)cc4)CC3)c(=O)[nH]c2c1,5%,29%,·,·
COCOCCn1cc(CN2CCS(=O)(=O)N(Cc3ccc(-c4ccc(Cl)c(Cl)c4)cc3)C(C)C2=O)nn1 (stereo not drawn),-109%,?,·,28µM*
C/C=C(\C)C(=O)NCCN1Cc2ccccc2OC(c2ccccc2OC)C1 (stereo not drawn),·,·,i,·
C[C@@H]1CN([C@@H](C)CO)C(=O)c2cc(/C=C/c3ccccc3)cnc2O[C@@H]1CN(C)S(=O)(=O)c1ccc(F)cc1,-1%,3%,i,-4%
SMILES,HepG2 tox,TGFb SMAD3 inh,ATXN viability,ATXN2 expr inh
Cc1cc2c(cc1C)N[C@]1(C[C@H]3CCCC(=O)N4CC[C@@H](C1)[C@@H]34)C(=NC1CCCCC1)N2,-27%,?,·,·
COc1cccc(CNc2nc(NCC3CC3)nc3ccsc23)c1OC,-47%,?,16µM*,0%
CC1(C)CC2CC(C)(CN2S(=O)(=O)c2cccc(C(=O)O)c2)C1 (stereo not drawn),1%,-15%,i,9%
CCCn1c(/C=N/Nc2nc3ccccc3[nH]2)nc2ccccc21,-19%,?,·,?
CCCc1nc2cccnc2n1C1CCN(C(=O)CC2NC(=O)c3ccccc32)CC1 (stereo not drawn),·,·,i,·
C[C@H]1CN([C@@H](C)CO)C(=O)Cc2cc(NC(=O)CCC(F)(F)F)ccc2O[C@H]1CN(C)Cc1ccc(C(F)(F)F)cc1,-21%,?,·,?
COc1ccccc1N(CC(O)COc1c(C)cc(C)cc1C)S(=O)(=O)c1ccccc1 (stereo not drawn),11%,13µM*,?,-17%
COc1ccc(Cl)cc1-c1cc(C(=O)Nc2ccc(C)c(NS(C)(=O)=O)c2)[nH]n1,-73%,?,16µM*,22µM*
Cc1c(O)cccc1C(=O)N[C@@H](CSc1ccccc1)[C@H](O)CN1C[C@H]2CCCC[C@H]2C[C@H]1C(=O)NC(C)(C)C,16µM*!,?,11µM*,20µM*!
CC(C)n1cnc2c(NCCCCCCNC(=O)OC(C)(C)C)nc(NCCO)nc21,·,·,·,14µM*
CCc1nc2ccc(C(=O)Nc3cc(-c4ccccc4)ccc3OC)cn2c1N(CCN(C)C)CC1CC1,-96%,?,28µM*,?
CCCN(CCC)CCNC(=O)C1CCN(Cc2nc(-c3ccc(Cl)cc3)oc2C)CC1,-28%,7%,16µM*,?
CN(c1ccccc1)C1CCCCC1NS(=O)(=O)c1ccc(Cl)cc1 (stereo not drawn),-83%,11µM*,?,·
COc1ccc(-c2nc(-c3ccncc3)no2)cc1,2%,4%,i,·
COc1ccc(/C=C/C(=O)N2CCc3c(cnc(C)c3CNS(=O)(=O)c3cccs3)C2)cc1,·,·,i,·
CC(C)(C)C(=O)NCCc1nc2ccccc2n1CCCCOc1ccc(Cl)cc1,-95%,?,?,?
O=C(CCc1ccc(Oc2cc([N+](=O)[O-])cc([N+](=O)[O-])c2)cc1)N1CCCCCC1,-38%,18µM*,i,?
O=S(=O)(Nc1cc(Br)cc2cccnc12)c1ccccc1,1%,8.9µM*,·,·
Cc1cc(/C=C2\SC(N)=NC2=O)c(C)n1-c1ccc(F)cc1,13µM*,-10%,i,17%
Cc1cc(C)nc(NN=C(c2ccccc2)c2ccccc2)n1,-64%,11µM*,i,·
CC(=O)c1sc(-c2ccc(F)cc2)cc1NS(=O)(=O)c1ccc(C)cc1,4%,0%,i,4%
Cc1ccc(N=Cc2c(C)[nH]n(-c3nc4ccccc4[nH]3)c2=O)cc1,0.4µM*,-7%,i,?
CCCCCCCCCCCCCCCCCCN(CCCCCCCCCCCCCCCCCC)c1ccc(/C=C/c2ccc(C=O)cc2)cc1,-4%,-16%,·,·
Cc1cc(Nc2cccc(F)c2)nc(-c2ccccc2O)n1,11µM*,?,i,-19%
